Measured values published in PubChem BioAssay (NCATS).
Inconclusive results are not listed. Calls of active or inactive are those of the source. The call rests on the fitted dose curve; in most records, active means well fitted curve in the direction sought with a large enough effect; inconclusive means small, poorly fitted or top-dose-only effect, or another doubt; inactive means no such curve, though single readings can be large; an effect the other way counts as inactive or inconclusive.

Each compound was assayed against Dual specificity protein kinase CLK4 (Homo sapiens) (UniProt Q9HAZ1) (assay: qHTS Assay for Inhibitors of CDC-like Kinase 4 (ADP-Glo Assay) (AID 1771; further: nearly all actives have a fitted effect of over 70% in size; further: potency means the concentration at half of the fitted maximal effect; on activity change, negative = inhibition: on the % scale 0 is the no-effect control and ±100 the full control effect)). Conditions: recombinant CLK4, ADP-Glo luminescence; series mostly up to 80 µM; activity change, negative = inhibition: at the top concentration.
Summary of the method: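 Clk4 (25 nM) was incubated 1 hr at room temperature with 100 uM RS repeat peptide and 1 uM ATP in buffer with 2 mM MgCl2, 0.5 mM EGTA, 2.5 mM DTT. ADP formed was quantified by ADP-Glo luminescence.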

Sequence of Dual specificity protein kinase CLK4 (Homo sapiens) (Q9HAZ1 whole entry, looked up): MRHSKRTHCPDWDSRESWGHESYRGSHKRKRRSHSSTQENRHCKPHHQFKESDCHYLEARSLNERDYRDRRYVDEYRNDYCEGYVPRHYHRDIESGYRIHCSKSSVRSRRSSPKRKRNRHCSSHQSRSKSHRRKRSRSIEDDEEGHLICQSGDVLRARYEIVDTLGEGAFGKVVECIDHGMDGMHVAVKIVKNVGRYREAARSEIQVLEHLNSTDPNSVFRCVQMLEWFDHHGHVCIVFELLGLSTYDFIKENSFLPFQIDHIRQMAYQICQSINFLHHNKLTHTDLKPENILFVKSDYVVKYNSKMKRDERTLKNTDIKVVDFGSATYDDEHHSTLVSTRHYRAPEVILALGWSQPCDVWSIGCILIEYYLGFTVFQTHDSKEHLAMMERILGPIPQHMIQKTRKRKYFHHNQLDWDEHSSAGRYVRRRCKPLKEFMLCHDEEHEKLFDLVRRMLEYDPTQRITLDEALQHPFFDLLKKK

Row | SMILES | Potency | activity change, negative = inhibition
1 | COc1ccc2[nH]cc(CCNc3ncnc4ccc(-c5ccccc5OC)cc34)c2c1 | 25.1 µM (active) | 
2 | COc1cccc(-c2cncnc2NCc2ccccc2OC)c1 | 15.8 µM (active) | 
3 | CN1CCN(c2ncc3nc(-c4cccs4)c(=O)n(CCc4ccccc4)c3n2)CC1 |  | -4.06% (inactive)
4 | CN(C)c1ncc2nc(CCc3ccccc3)c(=O)n(Cc3cccs3)c2n1 |  | 0.47% (inactive)
5 | CN1CCN(c2ncc3nc(-c4cn(C)c5ccccc45)c(=O)n(CCC#N)c3n2)CC1 |  | -11.5% (inactive)

What follows are compounds tested against Dual specificity protein kinase CLK4 (Homo sapiens) (UniProt Q9HAZ1) (assay: qHTS Assay for Inhibitors of CDC-like Kinase 4 (ADP-FP Assay) (AID 1795; further: nearly all actives have a fitted effect of over 60% in size; further: potency means the concentration at half of the fitted maximal effect;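 on activity change, negative = inhibition: recombinant human CLK4 phosphorylating RS repeat peptide at 1 µM ATP; on the % scale 0 is the no-effect control and ±100 the full control effect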)). Conditions: Transcreener ADP fluorescence polarization; series mostly up to 50 µM; activity change, negative = inhibition: at the top concentration.
Summary of the method: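 FP readout: Orange Transcreener ADP2 tracer (4 nM) plus ADP antibody, read after 30 min at room temperature. Kinase step: 6.25 nM Clk4, 100 uM RS peptide, 1 uM ATP, pH 7.5, 1 h.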

Row | SMILES | activity change, negative = inhibition | Potency
6 | COc1ccc2[nH]cc(CCNc3ncnc4ccc(-c5ccccc5OC)cc34)c2c1 | -26% (inactive) | 
7 | COc1cccc(-c2cncnc2NCc2ccccc2OC)c1 |  | 14.1 µM (active)
8 | COc1cccc(Cn2c(=O)c(CCc3ccccc3)nc3cnc(N4CCN(C)CC4)nc32)c1 | 8.29% (inactive) | 
9 | CN1CCN(c2ncc3nc(-c4cccs4)c(=O)n(CCc4ccccc4)c3n2)CC1 | 9.8% (inactive) | 
10 | COc1ccc(CNc2nc(-c3cccnc3)nc3ccccc23)c(OC)c1 | -16.9% (inactive) | 
11 | CN(C)c1ncc2nc(CCc3ccccc3)c(=O)n(Cc3cccs3)c2n1 | 5.51% (inactive) | 
12 | CN1CCN(c2ncc3nc(-c4cn(C)c5ccccc45)c(=O)n(CCC#N)c3n2)CC1 | 4.55% (inactive) | 

These compounds were tested against Ubiquitin carboxyl-terminal hydrolase 1 (Homo sapiens) (UniProt O94782) (assay: Inhibitors of USP1/UAF1: Pilot qHTS (AID 504865;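 further: rhodamine fluorescence freed from ubiquitin-rhodamine substrate followed over time; top concentration of the series differs between compounds; on the % scale 0 is the no-effect control and ±100 the full control effect; nearly all actives have a fitted effect of over 35% in size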)). Conditions: purified USP1/UAF1, Ub-rhodamine cleavage fluorescence; series mostly up to 54.9 µM; activity change, negative = inhibition: at the top concentration.
Summary of the method: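 1nM USP1/UAF1 + cpd, 15 min RT; start w/ Ub-Rho 150nM final; kinetic FL 480/540 nm, 6 reads q60 s. Buffer 50mM HEPES pH 7.8, 0.5mM EDTA, 1mM TCEP, 0.01% Tween-20, 0.1 mg/ml BSA.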

Sequence of Ubiquitin carboxyl-terminal hydrolase 1 (Homo sapiens) (O94782 whole entry, looked up): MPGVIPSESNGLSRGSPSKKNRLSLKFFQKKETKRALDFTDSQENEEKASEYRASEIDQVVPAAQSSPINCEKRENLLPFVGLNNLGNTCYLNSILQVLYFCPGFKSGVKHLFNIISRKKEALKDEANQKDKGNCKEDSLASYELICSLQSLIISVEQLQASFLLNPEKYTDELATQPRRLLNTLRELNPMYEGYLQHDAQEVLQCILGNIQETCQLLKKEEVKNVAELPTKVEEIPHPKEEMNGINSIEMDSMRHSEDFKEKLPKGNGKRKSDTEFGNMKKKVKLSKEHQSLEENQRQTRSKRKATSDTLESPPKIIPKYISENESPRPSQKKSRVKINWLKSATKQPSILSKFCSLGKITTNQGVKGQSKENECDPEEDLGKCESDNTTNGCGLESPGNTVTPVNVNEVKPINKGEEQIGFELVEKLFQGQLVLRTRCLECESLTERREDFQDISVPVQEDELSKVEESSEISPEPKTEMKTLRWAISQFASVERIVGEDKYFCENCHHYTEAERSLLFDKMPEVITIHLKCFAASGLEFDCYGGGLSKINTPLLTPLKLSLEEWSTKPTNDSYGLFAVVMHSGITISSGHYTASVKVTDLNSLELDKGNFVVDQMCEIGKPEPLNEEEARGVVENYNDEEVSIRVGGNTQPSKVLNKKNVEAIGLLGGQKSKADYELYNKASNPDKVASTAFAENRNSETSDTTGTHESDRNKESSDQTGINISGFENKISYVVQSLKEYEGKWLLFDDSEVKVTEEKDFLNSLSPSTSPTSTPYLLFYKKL

Row | SMILES | activity change, negative = inhibition
13 | COc1ccc2[nH]cc(CCNc3ncnc4ccc(-c5ccccc5OC)cc34)c2c1 | -17.6% (inactive)
14 | COc1cccc(-c2cncnc2NCc2ccccc2OC)c1 | -12.6% (inactive)
15 | CCOC(=O)C1(O)Oc2cc(OC)cc(OC)c2C(=O)C1c1ccccc1 (configuration not stated) | -8.17% [at 114 µM] (inactive)
16 | COc1cccc(Cn2c(=O)c(CCc3ccccc3)nc3cnc(N4CCN(C)CC4)nc32)c1 | -19.3% (inactive)
17 | CN1CCN(c2ncc3nc(-c4cccs4)c(=O)n(CCc4ccccc4)c3n2)CC1 | -13.3% (inactive)
18 | COc1ccc(CNc2nc(-c3cccnc3)nc3ccccc23)c(OC)c1 | -17.8% (inactive)
19 | CN(C)c1ncc2nc(CCc3ccccc3)c(=O)n(Cc3cccs3)c2n1 | -20.2% (inactive)
20 | CC1(C)C(OC(=O)CCC(=O)O)CC[C@]2(C)C1CC[C@@]1(C)C2C(=O)C=C2[C@@H]3C[C@@](C)(C(=O)O)CC[C@]3(C)CCC21C (some centres not stated) | -12.2% [at 114 µM] (inactive)

These compounds were tested against DNA dC->dU-editing enzyme APOBEC-3G (Homo sapiens) (UniProt Q9HC16) (assay: qHTS for inhibitors of Vif-A3G interactions: Validation (AID 588379; further: 0% is about no effect)). Conditions: Vif-A3G protein interaction assay; series mostly up to 46.1 µM; activity change, negative = inhibition: at the top concentration.
Summary of the method: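 HeLa cells stably expressing Vif and A3G-eYFP, 700 cells/well, incubated overnight at 37 deg C, then exposed to compound overnight at 37 deg C. Inhibition of Vif-mediated degradation read as increased yellow fluorescence (Ex 488/Em 500-530) by laser-scanning cytometry.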

Sequence of DNA dC->dU-editing enzyme APOBEC-3G (Homo sapiens) (Q9HC16 whole entry, looked up): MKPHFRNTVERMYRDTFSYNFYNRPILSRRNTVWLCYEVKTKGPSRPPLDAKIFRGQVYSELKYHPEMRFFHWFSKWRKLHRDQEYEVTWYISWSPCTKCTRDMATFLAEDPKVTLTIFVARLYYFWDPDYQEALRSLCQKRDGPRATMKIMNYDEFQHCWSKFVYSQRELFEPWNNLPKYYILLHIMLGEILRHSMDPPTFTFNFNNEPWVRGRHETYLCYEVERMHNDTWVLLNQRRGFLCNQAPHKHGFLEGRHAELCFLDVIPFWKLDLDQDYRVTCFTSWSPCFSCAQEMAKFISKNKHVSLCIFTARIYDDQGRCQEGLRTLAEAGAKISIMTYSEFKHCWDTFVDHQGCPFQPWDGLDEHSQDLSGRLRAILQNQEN

Row | SMILES | activity change, negative = inhibition
21 | CC(C)=CCc1c(O)cc(O)c2c1O[C@H](c1ccccc1)CC2=O | -3.15% (inactive)
22 | C=C1CCC(O)C/C1=C\C=C1/CCCC2(C)C1CCC2C(C)CCCC(C)C (configuration not stated) | -12.1% (inactive)
23 | C=C1CCC(O)C/C1=C\C=C1/CCCC2(C)C1CCC2C(C)/C=C/C(C)C(C)C (configuration not stated) | 0.635% (inactive)

These compounds were tested against Tumor susceptibility gene 101 protein (Homo sapiens) (UniProt Q99816) (assay: qHTS Assay for Iinhibitors of HIV-1 Budding by Blocking the Interaction of PTAP/TSG101: Hit Validation (AID 651600; further: nearly all actives have a fitted effect of over 70% in size; further: potency means the concentration at half of the fitted maximal effect; on activity change, negative = inhibition: on the % scale 0 is the no-effect control and ±100 the full control effect)). Conditions: PTAP peptide/TSG101 UEV interaction, biochemical assay; series mostly up to 57.5 µM; activity change, negative = inhibition: at the top concentration.
Summary of the method: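 Tsg101 binding domain 10 uM + FITC-PTAP peptide 50 nM (final), 10 mM HEPES pH 7.5/0.15 M NaCl/0.01% Tween 20/3 mM EDTA/0.1 mM TCEP; 20 min RT; FP read, FITC filters.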

Sequence of Tumor susceptibility gene 101 protein (Homo sapiens) (Q99816 whole entry, looked up, the tested form may be a part): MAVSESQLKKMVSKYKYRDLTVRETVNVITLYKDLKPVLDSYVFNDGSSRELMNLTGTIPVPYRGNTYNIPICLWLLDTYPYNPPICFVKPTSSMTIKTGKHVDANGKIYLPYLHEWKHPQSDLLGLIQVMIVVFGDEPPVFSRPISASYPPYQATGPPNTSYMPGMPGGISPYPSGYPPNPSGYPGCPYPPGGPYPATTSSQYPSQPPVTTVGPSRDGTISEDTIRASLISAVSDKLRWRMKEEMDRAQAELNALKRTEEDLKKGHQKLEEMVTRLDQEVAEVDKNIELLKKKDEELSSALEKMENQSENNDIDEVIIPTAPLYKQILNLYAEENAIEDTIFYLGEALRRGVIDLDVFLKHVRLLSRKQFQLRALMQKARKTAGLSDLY

Row | SMILES | Potency | activity change, negative = inhibition
24 | Oc1ccc2ccc3cccc[n+]3c2c1 | 4.11 µM (active) | 
25 | O=C1c2cccc3c(O)ccc(c23)C(=O)N1Cc1ccco1 | 1.46 µM (active) | 
26 | Nc1ccc2cc3[nH]c4cc(N)ccc4c3nc2c1 | 0.366 µM (active) | 
27 | Cc1nc(Nc2ccc(S(=O)(=O)N3CCCCC3C)cc2)c2nnn(Cc3ccccc3)c2n1 (configuration not stated) |  | 1.6% (inactive)
28 | O=C1c2cccc3c(O)ccc(c23)C(=O)N1Cc1ccccc1 | 2.59 µM (active) | 
29 | Nc1ccc(-c2c3ccc(=O)cc-3oc3cc(O)ccc23)cc1C(=O)O | 23.1 µM (active) | 
30 | CC(=O)Nc1ccc(N2C(=O)c3cccc4c(O)ccc(c34)C2=O)cc1 | 2.31 µM (active) | 
31 | CCOC(=O)c1cnc2ccc(OC)cc2c1Nc1ccc(N2CCN(C)CC2)cc1 |  | -2.48% (inactive)
32 | CCN1C(=O)c2cccc3c(N)ccc(c23)C1=O | 2.06 µM (active) | 
33 | CCNc1ccc2noc3c2c1C(=O)c1ccccc1-3 | 3.26 µM (active) | 

Each compound was assayed against Rap guanine nucleotide exchange factor 3 (Homo sapiens) (UniProt O95398) (assay: Confirmatory qHTS for antagonist of cAMP-regulated guanine nucleotide exchange factor 3 (EPAC1) (AID 1645880; further: nearly all actives have a fitted effect of over 55% in size; further: potency means the concentration at half of the fitted maximal effect;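 on activity, negative = inhibition: plate controls were DMSO only for no effect and full effect of the ATA control for full effect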)). Conditions: EPAC1 Rap1B-BODIPY-GDP exchange, fluorescence; activity, negative = inhibition: at 115 µM (top of the series).
Summary of the method: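 Nucleotide exchange uses 100 nM EPAC1, 250 nM RAP1B-BODIPY-GDP and 50 uM GDP, with compounds in a concentration-titration series. After 5 min at room temperature, fluorescence (480 nm ex/540 nm em) is read every 5 min for 30 min. Data are normalized to control ATA and DMSO.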

Sequence of Rap guanine nucleotide exchange factor 3 (Homo sapiens) (O95398 whole entry, looked up): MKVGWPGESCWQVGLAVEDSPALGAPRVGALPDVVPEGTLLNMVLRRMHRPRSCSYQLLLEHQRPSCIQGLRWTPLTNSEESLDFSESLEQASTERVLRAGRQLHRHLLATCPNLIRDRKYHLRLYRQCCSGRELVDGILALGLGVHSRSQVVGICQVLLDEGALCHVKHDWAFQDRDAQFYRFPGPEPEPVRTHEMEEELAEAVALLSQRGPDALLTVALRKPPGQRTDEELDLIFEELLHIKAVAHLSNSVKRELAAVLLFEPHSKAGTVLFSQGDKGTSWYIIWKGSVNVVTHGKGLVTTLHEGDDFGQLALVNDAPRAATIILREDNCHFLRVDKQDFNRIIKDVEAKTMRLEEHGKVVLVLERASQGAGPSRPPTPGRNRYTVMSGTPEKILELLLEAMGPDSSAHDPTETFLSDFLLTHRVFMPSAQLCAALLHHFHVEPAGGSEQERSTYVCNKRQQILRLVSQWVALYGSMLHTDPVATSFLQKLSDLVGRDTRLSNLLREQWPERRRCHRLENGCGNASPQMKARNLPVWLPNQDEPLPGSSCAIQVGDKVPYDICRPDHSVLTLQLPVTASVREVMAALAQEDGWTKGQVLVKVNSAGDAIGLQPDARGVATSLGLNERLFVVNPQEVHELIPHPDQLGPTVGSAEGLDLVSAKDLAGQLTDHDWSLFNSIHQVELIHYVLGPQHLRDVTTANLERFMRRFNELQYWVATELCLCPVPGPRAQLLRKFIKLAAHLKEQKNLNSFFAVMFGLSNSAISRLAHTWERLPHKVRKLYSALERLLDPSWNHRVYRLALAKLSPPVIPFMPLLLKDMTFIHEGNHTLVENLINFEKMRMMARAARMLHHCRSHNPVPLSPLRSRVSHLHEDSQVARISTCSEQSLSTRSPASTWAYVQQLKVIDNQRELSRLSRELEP

Row | SMILES | activity, negative = inhibition | Potency
34 | COc1cc2c(cc1OC)C1C(=O)c3ccc4c(c3OC1CO2)C=CC(C)(C)O4 (configuration not stated) | -6.5% (inactive) | 
35 | COc1ccc2[nH]cc(CCNc3ncnc4ccc(-c5ccccc5OC)cc34)c2c1 | -1.08% (inactive) | 
36 | Cc1cc(C)c2nc(N3C(=O)C(O)=C(C(=O)c4ccco4)C3c3ccc(O)cc3)sc2c1 (configuration not stated) |  | 37.9 µM (active)
37 | COC(=O)[C@@]1(C)CCC[C@@]2(C)c3ccc(O)c(C(C)C)c3CCC21 (some centres not stated) | -15.1% (inactive) | 
38 | COc1cccc(-c2cncnc2NCc2ccccc2OC)c1 | -15.4% (inactive) | 
39 | CCOC(=O)C(C)Sc1ncnc2c1nnn2-c1ccc(F)cc1 (configuration not stated) | -25.6% (inactive) | 
40 | Oc1ccc2ccc3cccc[n+]3c2c1 | 249% (inactive) | 
41 | O=C1c2cccc3c(O)ccc(c23)C(=O)N1Cc1ccco1 | 220% (inactive) | 
42 | O=C(Nc1sc2c(c1C(=O)O)CCC2)c1ccccc1F | -23.4% (inactive) | 
43 | CCOC(=O)C1(O)Oc2cc(OC)cc(OC)c2C(=O)C1c1ccccc1 (configuration not stated) | -7.44% (inactive) | 
44 | COc1cccc(Cn2c(=O)c(CCc3ccccc3)nc3cnc(N4CCN(C)CC4)nc32)c1 | -3.79% (inactive) | 
45 | CC(C)=CCc1c(O)cc(O)c2c1O[C@H](c1ccccc1)CC2=O | -14.3% (inactive) | 
46 | Nc1ccc2cc3[nH]c4cc(N)ccc4c3nc2c1 | 432% (inactive) | 
47 | O=c1cnc2cnc(OCc3ccccc3)nc2n1CCc1ccccc1 | -19.2% (inactive) | 
48 | CN1CCN(c2ncc3nc(-c4cccs4)c(=O)n(CCc4ccccc4)c3n2)CC1 | -0.847% (inactive) | 
49 | Cc1nc(Nc2ccc(S(=O)(=O)N3CCCCC3C)cc2)c2nnn(Cc3ccccc3)c2n1 (configuration not stated) | -19.5% (inactive) | 
50 | COc1ccc(-c2nc(C)ncc2-c2ccc(Cl)cc2)c(O)c1 | -21.4% (inactive) | 
51 | O=c1cnc2cnc(Oc3ccccc3)nc2n1Cc1cccs1 | -16.2% (inactive) | 
52 | O=C(c1cnccn1)N1CCC[C@@]2(CCN(c3cccc(-c4ccccc4)c3)C2)C1 | -11.2% (inactive) | 
53 | CC1=NOC(=O)/C1=C\c1ccc(-c2ccc(Br)cc2)o1 |  | 25.1 µM (active)

Row | SMILES | activity, negative = inhibition | Potency
54 | O=C1c2cccc3c(O)ccc(c23)C(=O)N1Cc1ccccc1 | 288% (inactive) | 
55 | C=C1CCC(O)C/C1=C\C=C1/CCCC2(C)C1CCC2C(C)CCCC(C)C (configuration not stated) |  | 55.9 µM (active)
56 | Nc1ccc(-c2c3ccc(=O)cc-3oc3cc(O)ccc23)cc1C(=O)O | 356% (inactive) | 
57 | COc1ccc(CNc2nc(-c3cccnc3)nc3ccccc23)c(OC)c1 | -18.7% (inactive) | 
58 | O=C(/C=C/c1ccco1)NCC1OCCc2ccccc21 (configuration not stated) |  | 19 µM (active)
59 | O=C(c1ccco1)N1CCC2(CC1)CN(c1cccc(-c3ccccc3)c1)C2 | -1.86% (inactive) | 
60 | CN(C)c1ncc2nc(CCc3ccccc3)c(=O)n(Cc3cccs3)c2n1 | -10.7% (inactive) | 
61 | CN1CCN(c2ncc3nc(CCc4ccccc4)c(=O)n(Cc4cccs4)c3n2)CC1 | 0.454% (inactive) | 
62 | CC(=O)Nc1ccc(N2C(=O)c3cccc4c(O)ccc(c34)C2=O)cc1 | 169% (inactive) | 
63 | CCOc1ccc(-n2c(SCC(=O)Nc3ccc(F)cc3)nc3c([nH]c4ccccc43)c2=O)cc1 | -17.2% (inactive) | 
64 | CC1(C)C(OC(=O)CCC(=O)O)CC[C@]2(C)C1CC[C@@]1(C)C2C(=O)C=C2[C@@H]3C[C@@](C)(C(=O)O)CC[C@]3(C)CCC21C (some centres not stated) | -10.6% (inactive) | 
65 | CCOC(=O)c1cnc2ccc(OC)cc2c1Nc1ccc(N2CCN(C)CC2)cc1 | -26.7% (inactive) | 
66 | C=C1CCC(O)C/C1=C\C=C1/CCCC2(C)C1CCC2C(C)/C=C/C(C)C(C)C (configuration not stated) | -11.5% (inactive) | 
67 | CCN1C(=O)c2cccc3c(N)ccc(c23)C1=O | 237% (inactive) | 
68 | COc1ccc(Oc2ncc3nc(CCc4ccccc4)c(=O)n(CCC#N)c3n2)cc1 | -17.5% (inactive) | 
69 | CCNc1ccc2noc3c2c1C(=O)c1ccccc1-3 | 123% (inactive) | 
70 | COc1ccc2c(=O)c(OC)c(-c3ccccc3)oc2c1 | -18.7% (inactive) | 
71 | CN1CCN(c2ncc3nc(-c4cn(C)c5ccccc45)c(=O)n(CCC#N)c3n2)CC1 | 27.5% (inactive) | 
72 | COc1ccc(C(C(=O)NC(C)(C)C)n2c(=O)c(-c3cc4ccccc4[nH]3)nc3ccccc32)cc1 (configuration not stated) | -25.4% (inactive) | 
